Assay results from PubChem BioAssay (Tox21).
“And” between values parts separate entries of the source, which are not always exact repeats. Identical values can stand only once. Inconclusive results are not listed. Entries that show only a call come without a potency. The source made the active and inactive calls. Unless noted, calls come from the whole dose curve; as a rule, active = well fitted curve in the direction sought with a large enough effect in the repeat runs; inconclusive = weak or mixed curves; inactive = no such curve, though single readings can be large; an effect the other way counts as inactive or inconclusive.

Legend:
[1] = qHTS assay for small molecules that induce genotoxicity in human embryonic kidney cells expressing luciferase-tagged ATAD5 (AID 651632); note: nearly all actives have a fitted effect of over 15% in size
Summary of the method: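 Genotoxicity read-out via ATAD5-luciferase: HEK293T cells, 16 hr compound incubation at 37C, Amplite detection.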

[2] = qHTS assay for small molecule agonists of the p53 signaling pathway - cell viability (AID 651633; calls by dose curve;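 note: p53RE-bla HCT reporter cells with a stable beta-lactamase p53 reporter; series mostly up to about 83 µM; nearly all actives have a fitted effect of over 30% in size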)
Summary of the method: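 Viability counter-read: CellTiter-Glo luminescence (30 min, room temperature) in the same p53RE-bla plates. These plates had been exposed to compounds for 16 h at 37 C.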

[3] = qHTS assay for small molecules that induce genotoxicity in human embryonic kidney cells expressing luciferase-tagged ATAD5 - cell viability (AID 651634; calls by dose curve; note: nearly all actives have a fitted effect of over 25% in size; note: potency is the fitted concentration of half-maximal effect)
Summary of the method: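 Live-cell protease activity (CellTiter-Fluor, fluorescence) indicates viability. HEK293T cells with luciferase-tagged ATAD5; 15.5 hr compound treatment at 37C.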

[4] = qHTS assay for small molecule disruptors of the mitochondrial membrane potential - cell viability (AID 720634; calls by dose curve;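 note: human HepG2 liver cancer cells; series mostly up to about 83 µM; nearly all actives have a fitted effect of over 20% in size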)
Summary of the method: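 Human hepatoma HepG2 cells were treated for 1 hr with test chemicals, then given m-MPI dye and CellTiter-Glo. Cell viability reflects luminescence proportional to cellular ATP.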

[5] = qHTS assay for small molecule disruptors of the mitochondrial membrane potential (AID 720635); note: potency is the fitted concentration of half-maximal effect
Summary of the method: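 Mitochondrial membrane potential tracked with Mito-MPS dye, red aggregates (ex 540/em 590 nm) against green monomers (ex 490/em 535 nm). Compound treatment 1 hr at 37C, dye 30 min in HepG2.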

[6] = qHTS assay to test for compound auto fluorescence at 590 nm (red) in HepG2 cells (AID 720674)
Summary of the method: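 Red autofluorescence (Ex/Em 540/590 nm, Rose Bengal sodium equivalents) was measured in HepG2 cells, 2,000 per well in MEM plus 10% FBS, plated overnight at 37 C. Readings were taken 1 hr after adding 23 nL compound or DMSO, at 37 C and 5% CO2.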

[7] = qHTS assay to test for compound auto fluorescence at 535 nm (green) in HepG2 cells (AID 720675)
[8] = qHTS assay to test for compound auto fluorescence at 460 nm (blue) in HEK293 cells (AID 720678)
Summary of the method: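 Intrinsic compound fluorescence is recorded in live HEK293 cultures after overnight incubation at 37C, 5% CO2, using excitation 405 nm and emission 460 nm. Values are referenced to triamterene.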

[9] = qHTS assay to test for compound auto fluorescence at 590 nm (red) in HEK293 cells (AID 720679)
Summary of the method: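 Red autofluorescence, HEK293 cells: 2,000 cells/well; attach 4-5 hr 37C; add 23 nL cpd or DMSO; incubate o/n 37C 5% CO2; read Ex540/Em590; Rose Bengal sodium reference.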

[10] = qHTS assay to test for compound auto fluorescence at 535 nm (green) in HEK293 cells (AID 720680)
[11] = qHTS assay to test for compound auto fluorescence at 535 nm (green) in HEK293 cell free culture (AID 720682)
Summary of the method: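 Steps: dispense DMEM/10% FBS into empty wells; pin in compound or DMSO; measure fluorescence at 485/535 nm. Values are fluorescein equivalents.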

[12] = qHTS assay to test for compound auto fluorescence at 590 nm (red) in HEK293 cell free culture (AID 720683)
Summary of the method: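 Red-channel autofluorescence of compounds in culture medium (DMEM, 10% FBS), no cells, measured at 540/590 nm. Rose Bengal sodium is the reference fluorophore for equivalence.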

[13] = qHTS assay to test for compound auto fluorescence at 590 nm (red) in HepG2 cell free culture (AID 720684)
Summary of the method: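 Plate contents were MEM with 10% FBS plus test compound or DMSO, no cells. Fluorescence was recorded with 540 nm excitation and 590 nm emission.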

[14] = qHTS assay to test for compound auto fluorescence at 460 nm (blue) in HepG2 cell free culture (AID 720685)
Summary of the method: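 Compound (23 nL) or DMSO pinned into cell-free MEM with 10% FBS; blue fluorescence read at 405/460 nm excitation/emission, expressed as auto-fluorescence equivalency to triamterene.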

[15] = qHTS assay to test for compound auto fluorescence at 535 nm (green) in HepG2 cell free culture (AID 720686)
[16] = qHTS assay to test for compound auto fluorescence at 460 nm (blue) in HepG2 cells (AID 720687)
Summary of the method: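 Blue-channel autofluorescence (Ex/Em 405/460 nm, triamterene-equivalent) was measured after 1 hr compound exposure at 37 C, 5% CO2. Cells were HepG2, plated overnight at 37 C in MEM plus 10% FBS.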

[17] = qHTS assay for small molecule agonists of the p53 signaling pathway (AID 651631; calls by dose curve; note: nearly all actives have a fitted effect of over 15% in size; note: potency is the fitted concentration of half-maximal effect)
Summary of the method: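 HCT-116 p53RE-bla reporter line, 16 h compound treatment at 37 °C, then fluorescence after 2 h with B/G FRET substrate.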

[18] = target: Glucocorticoid receptor (Homo sapiens) (UniProt P04150); experiment: qHTS assay to identify small molecule agonists of the glucocorticoid receptor (GR) signaling pathway (AID 720691; active = well fitted activation curve with a large enough effect in the signal ratio in the repeat runs, not every such curve was filed as active; the % refers to the signal ratio)
Chain of Glucocorticoid receptor (Homo sapiens) (P04150 whole entry, looked up): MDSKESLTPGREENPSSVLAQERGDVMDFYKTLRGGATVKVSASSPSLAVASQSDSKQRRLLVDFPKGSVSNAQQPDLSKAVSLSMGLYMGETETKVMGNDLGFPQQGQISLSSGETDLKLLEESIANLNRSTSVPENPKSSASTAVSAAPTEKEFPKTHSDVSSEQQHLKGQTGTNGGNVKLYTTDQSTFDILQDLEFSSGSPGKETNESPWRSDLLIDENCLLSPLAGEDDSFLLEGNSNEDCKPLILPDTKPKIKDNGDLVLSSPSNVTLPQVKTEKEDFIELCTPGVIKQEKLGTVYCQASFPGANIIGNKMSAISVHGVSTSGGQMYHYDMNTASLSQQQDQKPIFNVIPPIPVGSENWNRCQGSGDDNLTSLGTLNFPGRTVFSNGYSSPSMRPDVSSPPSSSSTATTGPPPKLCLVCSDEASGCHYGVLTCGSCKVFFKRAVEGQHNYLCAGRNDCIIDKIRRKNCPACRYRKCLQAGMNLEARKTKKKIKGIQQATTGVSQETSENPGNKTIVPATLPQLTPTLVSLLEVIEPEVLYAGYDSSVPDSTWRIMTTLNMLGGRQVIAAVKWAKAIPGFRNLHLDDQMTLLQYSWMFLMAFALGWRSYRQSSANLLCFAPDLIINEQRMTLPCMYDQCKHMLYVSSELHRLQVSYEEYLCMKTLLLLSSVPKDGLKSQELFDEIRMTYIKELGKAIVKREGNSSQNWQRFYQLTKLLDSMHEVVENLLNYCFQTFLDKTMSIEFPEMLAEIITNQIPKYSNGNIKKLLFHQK
Summary of the method: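 Beta-lactamase reporter activity, read as fluorescence intensity, was measured in GR-bla HeLa cells exposed to compounds for 18 h at 37 C and then loaded with LiveBLAzer B/G FRET substrate for 2 h at room temperature.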

[19] = target: Glucocorticoid receptor (Homo sapiens) (UniProt P04150); experiment: qHTS assay to identify small molecule antagonists of the glucocorticoid receptor (GR) signaling pathway (AID 720692; active = well fitted inhibition curve with a large enough effect in the signal ratio in the repeat runs, not every such curve was filed as active; the % refers to the signal ratio)
Summary of the method: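 Fluorescence from cleaved LiveBLAzer B/G FRET substrate reports GRE-driven beta-lactamase in HeLa cells; compounds are tested against 5 nM dexamethasone (final) over 18 h at 37 C, substrate incubation 2 h at room temperature.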

[20] = qHTS assay to test for compound auto fluorescence at 460 nm (blue) in HEK293 cell free culture (AID 720681)
Summary of the method: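 Blue fluorescence (Ex 405/Em 460 nm, triamterene-equivalent) was read immediately after pin transfer of compound or DMSO into medium (DMEM, 10% FBS) without cells.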

Row | Structure (SMILES) | Potency [1] | Potency [2] | Potency [3] | Potency [4] | Potency [5] | outcome [6] | outcome [7] | Potency [8] | outcome [9] | outcome [10] | outcome [11] | outcome [12] | outcome [13] | Potency [14] | outcome [15] | Potency [16] | Potency [17] | outcome [18] | Potency [19] | Potency [20]
1 | NC(=O)NC(N)=O | inactive | inactive | inactive | inactive | inactive | inactive | inactive | inactive | inactive | inactive | inactive | inactive | inactive | inactive | inactive | inactive | – | – | – | –
2 | C=C(C)CC(C)(C)C | – | inactive | inactive | inactive | – | inactive | inactive | inactive | inactive | inactive | inactive | inactive | inactive | inactive | inactive | inactive | inactive | inactive | inactive | –
3 | Clc1cccc(Cl)c1NC1=NCCN1 | – | inactive | – | inactive | inactive | inactive | inactive | inactive | inactive | inactive | inactive | inactive | inactive | inactive | inactive | inactive | inactive | inactive | inactive | inactive
4 | Brc1ccc(Oc2ccc(Br)cc2)cc1 | inactive | inactive | inactive | inactive | 21.7 µM (active) and 27.3 µM (active) | inactive | inactive | inactive | inactive | inactive | inactive | inactive | inactive | inactive | inactive | inactive | – | inactive | inactive | –
5 | O=c1c(O)c(-c2ccc(O)c(O)c2)oc2cc(O)cc(O)c12 | – | inactive | 54.5 µM (active) | inactive | – | inactive | inactive | inactive | inactive | inactive | inactive | inactive | inactive | inactive | inactive | inactive | 49 µM (active) | – | – | –
6 | CC(=O)OCc1ccc2c(c1)OCO2 | – | inactive | – | inactive | inactive | inactive | inactive | – | inactive | inactive | inactive | inactive | inactive | inactive | inactive | inactive | inactive | inactive | inactive | –
7 | CC(=O)OC/C=C(\C)CCC=C(C)C | – | inactive | inactive | inactive | – | inactive | inactive | inactive | inactive | inactive | inactive | inactive | inactive | inactive | inactive | inactive | inactive | inactive | inactive | inactive
8 | O=c1n(CCCN2CCN(c3cccc(Cl)c3)CC2)nc2ccccn12 | – | inactive | – | inactive | inactive | inactive | inactive | inactive | inactive | inactive | inactive | inactive | inactive | inactive | inactive | inactive | inactive | – | – | inactive
9 | CCCCCNCCCCC | inactive | inactive | inactive | inactive | inactive | inactive | inactive | inactive | inactive | inactive | inactive | inactive | inactive | inactive | inactive | inactive | – | – | – | –
